A number with no mark means an inactive call. Records with an inconclusive call do not appear. Entries that show only a call come without a potency. Activity calls are given as the source filed them. Calls follow the shape of the dose curve; as a rule, active = well fitted curve in the direction sought with a large enough effect in the repeat runs; inconclusive = weak or mixed curves; inactive = no such curve, though single readings can be large; an effect the other way counts as inactive or inconclusive.
Assays:
[1] = Caspase-3/7 induction in HepG2 cells by small molecules, qHTS assay (AID 1346978); also: nearly all actives have a fitted effect of over 15% in size
Summary of the method: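 Wild-type HepG2 cells (2,000/well) were settled 5 h at 37 C, 5% CO2, then exposed to compounds in DMSO for 17 h. Caspase-3/7 activity was read by luminescence 30 min after adding Caspase-Glo 3/7 reagent at room temperature.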

[2] = Caspase-3/7 induction in CHO-K1 cells by small molecules, qHTS cell viability counter screen (AID 1346979); also: nearly all actives have a fitted effect of over 35% in size; also: potency is read from the fitted curve at half-maximal effect
Summary of the method: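 Cytotoxicity counter screen run in parallel with the caspase-3/7 assay: CHO-K1 cells, 16hr compound treatment at 37C, then CellTiter-Fluor for 1hr before fluorescence reading.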

[3] = Caspase-3/7 induction in CHO-K1 cells by small molecules, qHTS assay (AID 1346980); also: nearly all actives have a fitted effect of over 15% in size
Summary of the method: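 Wild-type cells were seeded at 1,500 per well and settled 5 hr at 37 C, 5% CO2, then exposed to DMSO-dissolved compounds for 17 hr. Caspase-Glo 3/7 reagent was added, and luminescence was read after 30min at room temperature.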

[4] = Caspase-3/7 induction in HepG2 cells by small molecules, qHTS cell viability counter screen (AID 1346981); also: nearly all actives have a fitted effect of over 30% in size; also: potency is read from the fitted curve at half-maximal effect
Summary of the method: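 Counter screen for cytotoxicity: HepG2 exposed 16 hr to compounds, then CellTiter-Fluor viability signal (fluorescence, 1 hr reagent incubation).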

[5] = target: Nuclear receptor subfamily 1 group I member 2 (Homo sapiens) (UniProt O75469); assay: Human pregnane X receptor (PXR) small molecule agonists, qHTS assay (AID 1346982); also: nearly all actives have a fitted effect of over 35% in size
Chain of Nuclear receptor subfamily 1 group I member 2 (Homo sapiens) (O75469 whole entry, looked up): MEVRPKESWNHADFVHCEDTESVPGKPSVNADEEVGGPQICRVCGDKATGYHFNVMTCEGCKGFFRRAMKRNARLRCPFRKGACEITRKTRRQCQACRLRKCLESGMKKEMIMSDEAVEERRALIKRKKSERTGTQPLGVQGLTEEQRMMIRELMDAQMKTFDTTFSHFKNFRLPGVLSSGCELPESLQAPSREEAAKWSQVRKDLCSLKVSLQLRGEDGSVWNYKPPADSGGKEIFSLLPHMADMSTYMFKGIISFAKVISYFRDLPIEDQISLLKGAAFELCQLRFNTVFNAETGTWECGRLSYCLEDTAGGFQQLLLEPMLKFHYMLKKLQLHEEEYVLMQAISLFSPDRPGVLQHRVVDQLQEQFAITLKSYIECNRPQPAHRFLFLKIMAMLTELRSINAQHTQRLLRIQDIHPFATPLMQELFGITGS
Summary of the method: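 Luminescence (ONE-Glo, 30 min RT) after 24 hr compound exposure of PXR-Luc HepG2 cells; cells rested 5 hr post-plating in 5% charcoal-stripped FBS medium.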

[6] = target: Cytochrome P450 2D6 (Homo sapiens) (UniProt P10635); assay: Cytochrome P450 Family 2 Subfamily D Member 6 (CYP2D6) small molecule antagonists: luciferase reporter qHTS assay (AID 1671196); also: series mostly up to about 120 µM; nearly all actives have a fitted effect of over 50% in size
Chain of Cytochrome P450 2D6 (Homo sapiens) (P10635 whole entry, looked up): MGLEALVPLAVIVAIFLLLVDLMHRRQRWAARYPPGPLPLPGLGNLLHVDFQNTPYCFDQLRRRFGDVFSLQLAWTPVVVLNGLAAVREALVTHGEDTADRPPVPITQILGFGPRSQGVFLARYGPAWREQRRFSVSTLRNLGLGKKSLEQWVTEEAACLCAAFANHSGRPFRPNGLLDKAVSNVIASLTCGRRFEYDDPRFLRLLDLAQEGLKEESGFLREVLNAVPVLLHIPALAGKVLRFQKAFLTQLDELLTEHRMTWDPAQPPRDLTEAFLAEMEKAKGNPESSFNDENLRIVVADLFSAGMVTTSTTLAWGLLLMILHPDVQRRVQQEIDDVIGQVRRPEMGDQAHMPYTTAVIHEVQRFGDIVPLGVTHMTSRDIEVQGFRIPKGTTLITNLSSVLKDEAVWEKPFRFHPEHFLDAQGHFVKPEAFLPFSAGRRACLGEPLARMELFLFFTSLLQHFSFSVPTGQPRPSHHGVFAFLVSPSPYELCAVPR
Summary of the method: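 Inhibition of CYP2D6 was gauged by loss of luminescence, since light produced tracks the luciferin generated from a proluciferin substrate. A 10 min room-temperature preincubation preceded 1 h NADPH-supported turnover.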

[7] = target: Cytochrome P450 2C19 (Homo sapiens) (UniProt P33261); assay: Cytochrome P450 Family 2 Subfamily C Member 19 (CYP2C19) small molecule antagonists: luciferase reporter qHTS assay (AID 1671197); also: nearly all actives have a fitted effect of over 65% in size; also: potency is read from the fitted curve at half-maximal effect
Chain of Cytochrome P450 2C19 (Homo sapiens) (P33261 whole entry, looked up): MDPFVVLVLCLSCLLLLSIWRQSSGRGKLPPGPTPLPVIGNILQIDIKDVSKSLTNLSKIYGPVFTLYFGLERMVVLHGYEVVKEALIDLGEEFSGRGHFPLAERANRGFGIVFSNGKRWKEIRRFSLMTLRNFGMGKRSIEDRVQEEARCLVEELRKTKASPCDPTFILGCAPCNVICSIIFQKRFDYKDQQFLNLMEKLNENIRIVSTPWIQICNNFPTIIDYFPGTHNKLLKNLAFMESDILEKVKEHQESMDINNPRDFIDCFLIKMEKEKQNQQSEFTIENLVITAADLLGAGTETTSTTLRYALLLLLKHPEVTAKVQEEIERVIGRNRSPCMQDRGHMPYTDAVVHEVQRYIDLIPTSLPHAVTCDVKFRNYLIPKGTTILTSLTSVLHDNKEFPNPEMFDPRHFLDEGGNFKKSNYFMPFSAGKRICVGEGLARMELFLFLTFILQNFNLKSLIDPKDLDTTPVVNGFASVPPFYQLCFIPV
Summary of the method: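 P450-Glo CYP2C19 system: enzyme-substrate mix with compound 10 min at room temperature, then NADPH regeneration solution, 1 h at 37C. Proluciferin-to-luciferin conversion detected by luminescence after 20 min with detection reagent; ketoconazole as positive control.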

[8] = target: Nuclear receptor subfamily 1 group I member 2 (Rattus norvegicus) (UniProt Q9R1A7); assay: Rat pregnane X receptor (rPXR) activation by small molecules, qHTS assay (AID 1346983); details: rPXR luciferase reporter cells, One-Glo luminescence, 24 h; max activation: hits give high values; also: nearly all actives have a fitted effect of over 20% in size
Chain of Nuclear receptor subfamily 1 group I member 2 (Rattus norvegicus) (Q9R1A7 whole entry, looked up): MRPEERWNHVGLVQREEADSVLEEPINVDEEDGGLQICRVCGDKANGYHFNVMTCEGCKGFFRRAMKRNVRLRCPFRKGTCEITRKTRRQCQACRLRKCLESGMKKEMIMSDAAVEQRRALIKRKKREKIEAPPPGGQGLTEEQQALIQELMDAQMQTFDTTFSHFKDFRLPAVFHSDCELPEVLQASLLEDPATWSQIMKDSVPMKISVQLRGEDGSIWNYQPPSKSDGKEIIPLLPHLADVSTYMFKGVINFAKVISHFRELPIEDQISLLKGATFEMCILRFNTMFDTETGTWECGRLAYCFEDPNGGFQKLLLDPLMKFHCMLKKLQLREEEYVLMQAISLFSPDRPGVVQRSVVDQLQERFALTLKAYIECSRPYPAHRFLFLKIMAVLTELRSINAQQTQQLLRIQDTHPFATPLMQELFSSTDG
Summary of the method: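 Cell-based rPXR luciferase reporter assay, 2,000 cells per well, rested 5hr at 37 C before compound addition in DMSO, then 24 hr at 37 C. One-Glo reagent was added and luminescence read after 30 min at room temperature.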

[9] = target: Nuclear receptor subfamily 1 group I member 2 (Homo sapiens) (UniProt O75469); assay: CYP3A4 induction through human pregnane X receptor (PXR) by small molecules, qHTS assay (AID 1346984); also: nearly all actives have a fitted effect of over 40% in size
Summary of the method: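 DPX-2 reporter cells; 24h cpd, 37C; Luciferin-IPA 3uM final x3h; One-Glo 30 min RT; lumi read.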

[10] = target: Nuclear receptor subfamily 1 group I member 2 (Homo sapiens) (UniProt O75469); assay: Human pregnane X receptor (PXR) activation by small molecules, qHTS assay (AID 1346985); also: nearly all actives have a fitted effect of over 40% in size
Summary of the method: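 DPX-2 cells (HepG2 co-transfected with a PXR response element and a CYP3A4-promoter luciferase construct) were seeded at 2,000 per well, rested 5 hr at 37C, then exposed to DMSO-dissolved compounds for 24 hr. Activation was read as luciferase luminescence.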

## CCC(CO)(CO)[N+](=O)[O-]
[1]
  Potency: inactive
[2]
  Potency: inactive
[3]
  outcome: inactive
[4]
  Potency: inactive
[5]
  Potency: inactive
[6]
  Potency: inactive
[7]
  Potency: inactive

## NC(=O)CCCCC(N)=O
[1]
  Potency: inactive
[2]
  Potency: inactive
[3]
  outcome: inactive
[4]
  Potency: inactive
[5]
  Potency: inactive
[6]
  Potency: inactive
[7]
  Potency: inactive

## O=[N+]([O-])C1(Br)COCOC1
[1]
  Potency: inactive
[2]
  Potency: 54.5 µM (active)
[3]
  outcome: inactive
[4]
  Potency: inactive
[6]
  Potency: inactive
[7]
  Potency: 15.9 µM (active)

## Cc1ccc(NC(=O)N(C)C)cc1NC(=O)N(C)C
[1]
  Potency: inactive
[2]
  Potency: inactive
[3]
  outcome: inactive
[4]
  Potency: inactive
[6]
  Potency: inactive
[7]
  Potency: inactive

## CCN(CC)C(=O)/C(C#N)=C/c1cc(O)c(O)c([N+](=O)[O-])c1
[1]
  Potency: inactive
[2]
  Potency: 26.6 µM (active)
[3]
  outcome: inactive
[4]
  Potency: 29.8 µM (active)
[8]
  max activation: -6.1%
[9]
  Potency: inactive
[10]
  Potency: inactive
[6]
  Potency: inactive
[7]
  Potency: inactive

## CC(C)c1ccc(C(=O)N=C(N)N)cc1S(C)(=O)=O
[1]
  Potency: inactive
[2]
  Potency: inactive
[3]
  outcome: inactive
[4]
  Potency: inactive
[5]
  Potency: inactive
[7]
  Potency: inactive

## C=C(C)c1ccccc1
[1]
  Potency: inactive
[2]
  Potency: inactive
[3]
  outcome: inactive
[4]
  Potency: inactive
[5]
  Potency: inactive
[7]
  Potency: inactive
